From ChEMBL document CHEMBL3988442, “University of Dundee, Small-Polar-MMV Screening Library” (2021)
The whole screen tested about 48,000 compounds, of which about 13,000 (27%) showed an effect of 50% or more. Some of the results follow.

Tested on: Wolbachia pipientis
Assay: Anti-Wolbachia Cell-Based Screen
Assay type: functional
Design: scale not given: in the data most compounds retested in dose-response had high values
Settings: 5 µM

Row | SMILES | Percent Effect [%]
1 | CCOc1cccc(CN2CCCn3nc(CNS(C)(=O)=O)cc3C2)c1 | -2.285
2 | Cc1cc(CN2CCN(S(=O)(=O)c3c(C)c(Cl)cc(C)c3Cl)CC2)on1 | 85.02
3 | CC(=O)N1CC(=O)N(c2cnn(C)c2)CC12CCN(Cc1ccsc1)C2.O=C(O)C(F)(F)F.O=C(O)C(F)(F)F (stereo unspecified) | 4.027
4 | O=c1[nH]c(N2CCN(C3CC3)CC2)nc2c1cnn2-c1ccccc1 | 4.194
5 | CNC(=O)C(C)CN(C)C(=O)Nc1cc(-n2cccc2)ccc1F (stereo unspecified) | 4.281
6 | CC(NCCN1CCN(C(=O)C2CCCC2)CC1)c1ccccn1 (stereo unspecified) | 4.295
7 | Clc1cccc2c3c([nH]c12)CCN(Cc1cc2n(n1)CCNC2)C3 | -8.419
8 | CCC(C)C(=O)Nc1ccc(CCN2CCOCC2)cc1 (stereo unspecified) | 92.28
9 | Cc1cc(C(=O)N2CCc3nc(N4CCCC4)nc(C)c3CC2)c(C)o1 | 102.5
10 | Cc1nc[nH]c1-c1nccn1CCCN(C)C | -1.575
11 | COc1cccc(S(=O)(=O)N2C[C@H](OC)[C@]3(CCCO3)C2)c1 | 151.5
12 | O=C(NCCNc1ccccn1)NC1CCCC1 | 1.673
13 | O=C(NCCNC(=O)N1CCC(c2ccccc2)C1)C1CC1 (stereo unspecified) | -9.135
14 | CN1CCC(Cc2noc(-c3cn(Cc4ccccc4Cl)nn3)n2)CC1 | 21.53
15 | Cc1cc(CC(=O)NC2CCCN(c3ccccc3Cl)C2=O)n[nH]1 (stereo unspecified) | 103.5
16 | COC(=O)Cn1nc(-c2ccccc2F)ccc1=O | 121.8
17 | Cc1nc(-c2ccc(C(=O)O)cc2)cc(C2CCN(C(C)C)C2)n1 (stereo unspecified) | -2.545
18 | COc1ccccc1C(=O)NC(C)CC(=O)O (stereo unspecified) | 5.398
19 | COc1ccccc1CN1CCCC2(Cc3ccccc3CNC2=O)C1 (stereo unspecified) | 121.9
20 | CN(C)C[C@]12COC[C@H]1CN(Cc1ccc3c(c1)OCO3)C2.O=C(O)C(F)(F)F.O=C(O)C(F)(F)F | 103.2
21 | CC(C)CN1CCC2(C1)CN(S(=O)(=O)c1cn(C)cn1)C2.O=C(O)C(F)(F)F.O=C(O)C(F)(F)F | 81.89
22 | CNC(=O)N1C[C@H]2CC[C@@]3(N=C(c4ccccc4)NC3=O)[C@H]2C1 | -7.438

Row | SMILES | Percent Effect [%]
23 | CNc1nc(CNC(=O)Nc2ccccc2OC(C)C)cs1 | -5.433
24 | CC(C)(C)C(O)CN1CCN(C(=O)COCC2CC2)CC1 (stereo unspecified) | -3.893
25 | CC(=O)Nc1nc(C)c(S(=O)(=O)NCCc2ccccn2)s1 | 90.82
26 | O=S(=O)(CCSc1nccn1C1CC1)c1ccccc1 | 2.896
27 | Cc1cccc(C2CCCN2Cc2nc(N)nc(N(C)C)n2)c1C (stereo unspecified) | 140.3
28 | Cc1ccc(CN2C[C@@H]3[C@@H](C(=O)NCC(C)C)CCS(=O)(=O)[C@@H]3C2)cc1.O=C(O)C(F)(F)F | 114.4
29 | O=C(C1CCOC1)N1Cc2ccccc2OC2(CCOCC2)C1 (stereo unspecified) | 110.4
30 | O=C(O)C(F)(F)F.O=C(c1cnccn1)N1CCN2C[C@H](OCc3ccccc3F)C[C@H]2C1 | 4.203
31 | CN(C)c1ncc(-c2cncnc2)c(C2CNCCO2)n1.Cl (stereo unspecified) | 130
32 | COc1cccc(CN2CCC(O)(c3ccc(C)cn3)CC2)c1OC | -1.243
33 | CSc1c[nH]nc1NS(=O)(=O)c1cc(F)ccc1Cl | 16.47
34 | O=C(Nc1cc2c(cc1Br)OCCO2)NC1CCS(=O)(=O)C1 (stereo unspecified) | -24.26
35 | CS(=O)(=O)N1CC[C@H]2C[C@@H](C(=O)N3CCOCC3)O[C@@H]2C1 | -11.49
36 | Cc1nn(CCC#N)c(C)c1[C@@H]1C=C[C@@H](NCc2ccc(F)cc2)C1 | -3.605
37 | CC(C)(C)C(O)CN1CCN(C(=O)c2cccc3[nH]ncc23)CC1 (stereo unspecified) | -4.967
38 | Cc1nc2c(c(NC3CC3)n1)CCN(C(=O)CCO)CC2.O=C(O)C(F)(F)F | -1.283
39 | CSc1ccc(S(=O)(=O)NC2CNC(=O)C2)cc1 (stereo unspecified) | -0.4933
40 | COCC1c2c(cnn2CC2CC2)CCN1Cc1nccs1.O=C(O)C(F)(F)F.O=C(O)C(F)(F)F (stereo unspecified) | -17.24
41 | CCC(CC)c1cc(CNC(=O)N2CCCN(C(C)=O)CC2)on1 | -7.46
42 | Cc1noc(C)c1CNC(=O)N1CCC(C(O)c2ccccc2)CC1 (stereo unspecified) | -2.263
43 | O=C(O)C(F)(F)F.O=C1[C@H]2CN(C3CCOC3)C[C@H]2CN1c1ccccc1 (stereo partly specified) | -7.814
44 | O=S1(=O)C[C@@H]2[C@H](C1)N(Cc1ncc[nH]1)CCN2CCCc1ccccc1 | 97.44

Row | SMILES | Percent Effect [%]
45 | Nc1nc2c(c(NCc3nc(-c4ccncc4)n[nH]3)n1)CCCC2 | -1.758
46 | c1cc(-c2nc(CN3CCn4c(nnc4C4CC4)C3)cs2)cs1 | -6.477
47 | COc1cc(OC)cc(-c2noc(C(N)CCSC)n2)c1 (stereo unspecified) | 122.3
48 | Cc1ccc(S(=O)(=O)N2CSCC2C(=O)N(C)C2CC2)cc1Cl (stereo unspecified) | 4.535
49 | CC(C)Nc1cc(N2CCC(n3cc(CCO)nn3)CC2)ncn1 | 96.69
50 | Cn1cnnc1C1CCN(c2cncc(-n3cccn3)n2)CC1 | 0.9995
51 | c1cc2n(n1)CC(CNCc1ccc(OC3CCCCC3)nc1)CN2 (stereo unspecified) | -3.239
52 | CC(C)Oc1cc(N2C[C@@H](C)O[C@@H](C)C2)nc(N)n1 | -18.9
53 | CC(C)c1n[nH]c(C2CN(C(=O)CCn3ccccc3=O)CCO2)n1 (stereo unspecified) | 2.958
54 | Cc1cccc(CN2CCC3(CC2)CC(Oc2cccnc2)C3)n1.O=C(O)C(F)(F)F.O=C(O)C(F)(F)F | -6.69
55 | Cn1c(NC(=O)CNC(=O)C2CC2)nc2cc(Cl)ccc21 | -0.3531
56 | CC(=O)N1CC[C@@H]2O[C@H](C(=O)Nc3nc(C)cs3)C[C@@H]21 | 101
57 | CCCc1nnc(N2CCC(N3CCN(CCO)CC3)CC2)o1 | -3.287
58 | CN(CCc1ncnn1-c1ccccc1Cl)C1CCS(=O)(=O)C1 (stereo unspecified) | 107.4
59 | CC(OCC1CC1)C(=O)Nc1nccn1Cc1ccccc1 (stereo unspecified) | -19.61
60 | CCCn1nc(C)c(CN2CC3(CCOC3)CCC2=O)c1C (stereo unspecified) | -15.65
61 | COc1ncccc1NC(=O)N1CCC(C(=O)NC(C)C)CC1 | 0.676
62 | O=C(NCc1cn2c(n1)CN(Cc1ccncc1)CC2)C1CCC1.O=C(O)C(F)(F)F.O=C(O)C(F)(F)F | -6.264
63 | CCN(C(=O)CN1CCCC1c1ccc(OC)cc1)c1ccccc1C (stereo unspecified) | 3.108
64 | Cc1cccc(-c2c[nH]c(C3CCCN3C(=O)c3cc(C)n[nH]3)n2)c1 (stereo unspecified) | 16.57
65 | Cc1cc(CN2CCN(C(=O)C(C)C)[C@@H]3CS(=O)(=O)C[C@@H]32)ccc1F | -3.716
66 | CC(C)c1cncnc1-c1cc(F)cc2c1OC(CN)C2 (stereo unspecified) | -15.48

Row | SMILES | Percent Effect [%]
67 | Cc1cc(NC(=O)NCc2cccnc2OC(C)C)n(C)n1 | 8.95
68 | O=S(=O)(c1cccs1)N1CCC(c2nc(-c3cccs3)no2)CC1 | 1.77
69 | Oc1ccccc1CN1CCC(n2cc(-c3ccc(F)cc3)nn2)CC1 | -4.662
70 | CC(=O)N1CCCC1c1ccc(CN2CCOCC2)cn1 (stereo unspecified) | 123.1
71 | COCCC(=O)N1CCN(C)c2ncccc2C1 | -0.6435
72 | CC1=N[C@@]2(CC[C@@H]3CN(CC4CC4)C[C@@H]32)C(=O)N1CC(C)C.O=C(O)C(F)(F)F | -11.12
73 | O=C(NCC1(O)CCSCC1)c1nccc2ccccc12 | -4.929
74 | CC(C)NC(=O)NC[C@H]1OC[C@@H](NCc2ccncc2)[C@@H]1O | 2.532
75 | O=C(CN1CCCCCC1=O)NC1CCc2nccn2C1 (stereo unspecified) | 0.7111
76 | FC(F)(F)c1cc(C2CCCN(c3cnccn3)C2)n2ccnc2n1 (stereo unspecified) | 112.2
77 | CCN(CCNC(=O)C1CCCN(C(C)=O)C1)c1ccccc1C (stereo unspecified) | 2.266
78 | COc1cccc2c1OCC(C(=O)N1CCC(N3CCSCC3)CC1)C2 (stereo unspecified) | -10.16
79 | CCNS(=O)(=O)c1ccc2c(c1)c(=O)n(CC)c(=O)n2CC | 90.08
80 | CC(NCc1ccc(OCC(N)=O)cc1)c1ccc2c(c1)CCCC2 (stereo unspecified) | -9.081
81 | Cn1cccc1C(=O)N1CCc2ncc(Cn3cccn3)n2CC1 | -10.36
82 | Cc1ccc(-c2ccnc(NC(C)c3n[nH]c(C)n3)n2)c(C)n1 (stereo unspecified) | -0.9271
83 | COCC1c2nnn(CC3CC3)c2CCN1C(=O)c1cccc(F)c1 (stereo unspecified) | -7.214
84 | CCC(C)NC(=O)CCc1ccnc2ccccc12 (stereo unspecified) | 0.4358
85 | Cc1n[nH]c(C2CN(C(=O)c3ccc4c(c3)CCCC4)CCO2)n1 (stereo unspecified) | -29.36
86 | CCn1cnnc1C1CCN(C(=O)c2ccc(Cl)s2)CC1 | 1.567
87 | Cc1ccc(-c2ncc(CN3CCOC(c4ccco4)C3)s2)o1 (stereo unspecified) | 2.096
88 | CNC(=O)C(C)(C)N1CCC[C@H]1C(=O)NCCN1CCCC1.Cl.Cl | 7.406

Row | SMILES | Percent Effect [%]
89 | COCCn1c(=O)n(C)c(=O)c2ccc(C3CCC(CN)CC3)nc21.Cl (stereo unspecified) | 114.4
90 | O=S(=O)(c1c(F)cccc1F)N1CCC(Cn2cccn2)CC1 | 15.84
91 | CCn1c(C2CCN(Cc3cc(C)n(NC(C)=O)c3C)CC2)n[nH]c1=O | 1.026
92 | O=C(c1cccc2c1OCO2)N1CCCC(n2ccnc2)C1 (stereo unspecified) | 115.9
93 | CC1CCCN(C(=O)c2cccc(CS(C)(=O)=O)c2)C1 (stereo unspecified) | -2.941
94 | Cc1cccc(CN(Cn2nc(C)c3c(C)onc3c2=O)C2CC2)c1 | -8.073
95 | CCN1CCc2cc(C(=O)N(C)C)c(NCC3CC3)nc2CC1 | 103.3
96 | COc1cc(F)c(C(=O)N2C[C@@H](CN(C)CCO)[C@@H](CO)C2)c(F)c1 | -8.552
97 | O=C(NC1CCS(=O)(=O)C1)c1cn(C2CC2)c(=O)c2ccccc12 (stereo unspecified) | 92.4
98 | Cn1cc(S(=O)(=O)NCC(C)(O)c2ccsc2)cn1 (stereo unspecified) | 76.2
99 | O=C(COC[C@]12COC[C@H]1CN(C1CCC1)C2)N1CCCC1.O=C(O)C(F)(F)F | 91.79
100 | COCCN(Cc1ccoc1)C(=O)c1ccccc1OC | 102.9
101 | Cn1ccnc1C(=O)NC[C@@H]1OC[C@H]2CN(S(C)(=O)=O)CC[C@H]21 | -19.48
102 | CCC(=O)Nc1cccc(OCC(=O)N(C)Cc2cc(COC)[nH]n2)c1 | -13.78
103 | O=C(O)C(c1ccc2c(c1)OCO2)N1CCCCCC1 (stereo unspecified) | 23.77
104 | CCn1ccnc1CN1CCN(C(C)C(=O)NC2CCCCC2)CC1 (stereo unspecified) | -10.14
105 | O=C(NCCn1ccnc1)c1ccn(-c2cccc(F)c2)n1 | 3.245
106 | CC(=O)N1CC(=O)N(c2cnn(C)c2)CC12CCN(Cc1ccoc1)C2 (stereo unspecified) | -11.13
